Rows were chosen to be rich in hits. Some 1.2% of all compounds tested hit in one or more screens of this group.
CCT chaperon mod: changes cytosolic chaperonin activity. purified chaperonin ATPase assay, HTRF ADP detection, 30 min. activity change, % (concentration not given with the values), hits read low. hit rate 0.3% among 360,000. AID 651819; in the data active = activity change below about -30%
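TRiC (40 or 20 nM final, by batch activity) in 30 mM Tris pH 7.4, 100 mM KCl, 5 mM MgCl2, 1 mM DTT was treated with compound at 76 uM single dose, then 10 uM ATP, 30 min at 37 °C. ADP was read by HTRF Transcreener.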
Six1-Eya2 blk: inhibitors of human Six1/Eya2 interaction | AID 651725 | activity change, % (test concentration not listed) | AlphaScreen GST-Six1/His-Eya2 binding, biochemical; hits give low values | hit rate 0.56% among 360,000
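Compounds are tested against tagged Six1 and Eya2 proteins bridged by glutathione donor and nickel acceptor beads; after a one-hour incubation at 37 °C without light, AlphaScreen emission is recorded.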
Akt phos inh: Akt phosphorylation inhibition. hit rate 0.32% among 360,000. activity change, % for hits at 50 µM. Neuro2A IGF-stimulated pAkt S473 HTRF, 20 min; hits give low values; in the data active = activity change below about -80%; inconclusive = mostly about -51% to -80%
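Single-point screen (50 µM final compound) in Neuro2A cells stimulated 20 min with 6 nM IGF at 37 deg C. After lysis, Ser473-phosphorylated Akt read by HTRF (ex 330 nm, em 615/665 nm) as the 665/615 ratio.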
CtBP-E1A blk: inhibitors of CtBP/E1A interaction; AlphaScreen GST-E1A/His-CtBP binding, 1536-well; hits give low values; activity change, % (test concentration not listed); hit rate 0.49% among 340,000
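AlphaScreen with 125 nM GST-E1A and 125 nM His-CtBP (5X stocks) in Tris pH 8.0, 300 mM NaCl, BSA, Tween 20, TCEP. Compounds preincubated 2 h at 37 deg C, then glutathione donor/nickel acceptor beads added for 1 h at 37 deg C in dark.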
A number is an active result; n = inactive; u = inconclusive; x = no result shown. Rule as the data show it, unless noted: active = activity change below about -65%; inconclusive = mostly about -30% to -63%; inactive = weaker than that.

SMILES	CCT chaperon mod	Six1-Eya2 blk	Akt phos inh	CtBP-E1A blk
COc1ccccc1N1CCN(/N=C/C=C/c2ccccc2[N+](=O)[O-])CC1	n	u	n	-65.3
O=C(c1cccs1)N1CCCC(c2nc3c(nnn3Cc3cccc(Cl)c3)c(=O)[nH]2)C1 (stereo not given)	n	n	n	n
Cc1ccc(C)c(NC(=O)Cn2nnc(-c3ccc(N4CCOCC4)cc3)n2)c1	-79	n	n	x
COc1cc2[nH]c(=S)nc(Nc3ccc(NC(C)=O)cc3)c2cc1OC	n	-88	n	-90
O=C(CSc1nc2ccccc2c(=O)[nH]1)N1CCN(S(=O)(=O)c2ccccc2)CC1	n	n	-84%	n
COc1cc(OC)cc(-n2nnnc2SCC(=O)NC2CCCC2)c1	n	n	-115.1%	n
COc1ccc(/C=N/NC(=O)c2cc3c(OC)ccc(OC)c3[nH]2)cc1O	n	u	n	u
CCOc1ccc2nc3cc(N=Nc4ccc(N)nc4N)ccc3c(N)c2c1	n	u	n	-76.1
CCc1c(C)nc(N2CCN(c3ccc(OC)cc3)CC2)[nH]c1=O	n	n	n	x
C[C@@H]1CC=C[C@H]2[C@H]1C(=O)N(Cc1ccccc1)[C@H]2c1cccc([N+](=O)[O-])c1	n	n	n	n
CC1CCN(C2=C(NS(=O)(=O)c3ccc(Br)cc3)C(=O)c3ccccc3C2=O)CC1	n	-84.3	n	x
CCN1C(=O)/C(=C2/C=Cc3ccccc3N2CC)SC1=S	n	-84	n	x
CCS(=O)(=O)N1Cc2ccccc2CC1C(=O)Nc1ccc(OC)c(OC)c1 (stereo not given)	n	n	n	n
CN(CC(=O)Nc1ccc(Cl)c(C(F)(F)F)c1)C(=O)c1ccccc1SCC(=O)N1CCCC1	n	n	n	n
O=C(N/N=C/C(Cl)=C/c1ccccc1)c1ccco1	n	n	n	u
O=C(Nc1ccnn1C1CCN(CC2CC=CCC2)CC1)c1ccccc1 (stereo not given)	-54	n	x	x
O=C1NC(CCO)C(=O)NC1CCO (stereo not given)	n	n	n	n
Cc1ccc2nc(-c3cccnc3)c(Nc3ccccc3C)n2c1	n	n	n	n
Cc1ccc(C(=O)NCC(=O)OCC(=O)c2ccc(Br)s2)cc1	n	n	n	n
Cc1cc(-c2nn(-c3ccccc3F)cc2CNCCc2cnc[nH]2)c(C)s1	n	n	n	x
COc1ncccc1C(=O)N1CCCC(N2CCN(c3cccc(Cl)c3)CC2)C1 (stereo not given)	n	n	n	n
O=[N+]([O-])c1ccccc1/C=C/C=N/N1CCCCC1	n	-68.2	n	u
O=C(NCc1ccccn1)c1cc(Cl)ccc1OCc1ccccc1	n	n	n	n
CC1(C)SC2C(C(=O)O)N=C(Cc3ccccc3)N2C1C(=O)O (stereo not given)	n	-81	n	-84
Cc1cccnc1C(NC(=O)C1CCN(CCCc2ccccc2)CC1)c1ccc(F)cc1 (stereo not given)	n	n	n	n
SMILES	CCT chaperon mod	Six1-Eya2 blk	Akt phos inh	CtBP-E1A blk
CCOc1cc(C2NC(=O)NC(C)=C2C(=O)OCc2ccccc2)ccc1O (stereo not given)	n	-68.8	n	n
CCc1nc2ccccc2c(=O)n1/N=C/c1ccc(Cl)cc1	-33	n	n	n
COC(=O)[C@@]12C[C@@H](CC(=O)NCCCCc3ccccc3)C(=O)N(Cc3cccc4ccccc34)C1=CCC(C)(C)C2	x	n	n	n
COc1cc2[nH]c(=S)nc(NCC3CCCO3)c2cc1OC (stereo not given)	n	-90	n	-87
O=C(CN1CCOc2ccccc21)NCc1ccco1	n	n	n	n
COc1ccc(Oc2nc(-c3ccccn3)nc3ccccc23)cc1	n	-86	n	-66
Cc1ccc(C(=O)O)cc1-c1ccc(/C=C2/NC(=O)N(c3ccccc3)C2=O)o1	n	-74	n	n
CCOC(=O)C1(C/C(C)=N/NC(N)=O)CC(C)OC1=O (stereo not given)	n	n	n	n
CC1CC(C)CN(C(=O)c2ccncc2)C1 (stereo not given)	-38	n	n	n
COc1cc(OC)c2c(c1C(CCN1CCOCC1)c1ccc(N(C)C)cc1)OC(=O)CC2c1ccc(N(C)C)cc1 (stereo not given)	n	-79.8	n	u
CC(=O)NC(c1ccc2ccccc2c1)c1ccc2cccnc2c1O (stereo not given)	n	-89	n	-66
Nc1ccn(CC(=O)NCCNc2ccc([N+](=O)[O-])cn2)c(=O)n1	n	n	n	n

Source: PubChem
